# Values joined by “and” are separate entries in the source; they are usually repeats but may differ in a detail not shown here. Equal values may be shown once. Results filed as inconclusive are left out. Where a structure was tested more than once in an assay, its records may differ in their call. Active and inactive are the calls of the source. Rule for the calls, unless noted: active = hit-call score of the fitted dose curve at least 0.9, where 1 is the maximum; inconclusive = response in the unintended direction; inactive = score below 0.9.
# What was measured:
# [1] = target: human Peroxisome Proliferator-activated Receptor alpha (PPARa), PPARA (gene 5465) (UniProt Q07869); experiment: ATG_PPARa_TRANS: Attagene TRANS-FACTORIAL HepG2 Assay for human Peroxisome Proliferator-activated Receptor alpha (PPARa) (AID 2283001);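 for AC50: potency for gain of reporter signal over DMSO so agonist or activator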
# Procedure, shortened: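 Reporter transcripts quantified by RT-PCR plus capillary electrophoresis after 24 h treatment, fitted upward relative to DMSO. Cells: human HepG2 transiently carrying multiple GAL4-UAS reporter units driven by NR-Gal4 chimeras.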
# [2] = read-out: Intercellular Adhesion Molecule 1 (ICAM1), ICAM1 (gene 3383); experiment: BSK_3C_ICAM1: BioMAP Diversity Plus: 3C Assay for Intercellular Adhesion Molecule 1 (ICAM1) Biomarker Activity (AID 2283003; active = hit-call score of the fitted dose curve at least 0.9, where 1 is the maximum; inactive = score below 0.9); settings: primary human endothelial cells (HUVEC); actives raise or lower the signal
# Procedure, shortened: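 Chemicals are dosed onto primary human umbilical vein endothelium (3C system). After 24 h, ICAM-1 is measured by ELISA, and responses are fitted bidirectionally relative to DMSO.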
# [3] = BSK_3C_Proliferation: Cell Proliferation Assessment in the BioMAP Diversity Plus: 3C Assay (AID 2283006; active = hit-call score of the fitted dose curve at least 0.9, where 1 is the maximum; inactive = score below 0.9;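 for AC50: potency may reflect either rise or fall in cell number versus DMSO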); settings: primary human endothelial cells (HUVEC)
# Procedure, shortened: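 Cells (human umbilical vein endothelial, sub-confluent) receive test chemical; after 48 h they are fixed in 10% trichloroacetic acid, stained with 0.1% SRB and read at 560 nm. Activity is referenced to DMSO, fitting increases and decreases.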
# [4] = target: Nuclear receptor subfamily 1 group I member 2 (Homo sapiens) (UniProt O75469); experiment: ATG_PXR_TRANS: Attagene TRANS-FACTORIAL HepG2 Assay for human Pregnane X Receptor (PXR) (AID 2283008)
# Procedure, shortened: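 Trans-factorial format: exogenous NR-Gal4 fusion activity, not endogenous factor, in transfected human HepG2 liver cells. After 24 h dosing, RNA isolated, reverse-transcribed, amplified and resolved by capillary electrophoresis; induction scored versus DMSO.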
# [5] = target: Retinoic acid receptor alpha (Homo sapiens) (UniProt P10276); experiment: ATG_RARa_TRANS: Attagene TRANS-FACTORIAL HepG2 Assay for human Retinoic Acid Receptor alpha (RARa) (AID 2283005)
# Procedure, shortened: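 Reporter transcripts, measured by RT-PCR with fluorescent labeling and capillary electrophoresis after 24 h dosing, reflect activity of an exogenous human RARa–GAL4 fusion in transiently transfected HepG2. Fitted for increase relative to DMSO.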
# [6] = target: human RAR-related Orphan Receptor beta (RORb), RORB (gene 6096) (UniProt Q92753); experiment: ATG_RORb_TRANS: Attagene TRANS-FACTORIAL HepG2 Assay for human RAR-related Orphan Receptor beta (RORb) (AID 2283010);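 for AC50: potency for increased reporter mRNA meaning activation of RORb-Gal4 chimera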
# Procedure, shortened: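 Transfect HepG2 with multiple GAL4-UAS reporter transcription units; dose chemicals for 24 h; isolate RNA, reverse-transcribe and PCR-amplify reporter sequences; label, digest and resolve fragments by capillary electrophoresis; fit increases relative to DMSO.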
# [7] = target: human Peroxisome Proliferator-activated Receptor delta (PPARd), PPARD (gene 5467) (UniProt Q03181); experiment: ATG_PPARd_TRANS: Attagene TRANS-FACTORIAL HepG2 Assay for human Peroxisome Proliferator-activated Receptor delta (PPARd) (AID 2283002)
# Procedure, shortened: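 Transient HepG2 transfection (multiple GAL4-UAS RTUs, chimeric receptor-Gal4); 24 h dosing; total RNA → oligo(dT) RT → PCR → 6-FAM primer extension → HpaI cut → CE. Positive direction vs DMSO.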
# [8] = target: human Retinoic Acid Receptor beta (RARb), RARB (gene 5915) (UniProt P10826); experiment: ATG_RARb_TRANS: Attagene TRANS-FACTORIAL HepG2 Assay for human Retinoic Acid Receptor beta (AID 2283004)
# Procedure, shortened: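 HepG2 cells were transiently transfected with GAL4-UAS reporter units that report activity of exogenous chimeric NR-Gal4 proteins, then exposed to compound for 24 h. Reporter mRNA was quantified by RT-PCR with capillary electrophoresis fluorescence, as gain of signal over DMSO.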
# [9] = target: human Retinoic Acid Receptor gamma (RARg), RARG (gene 5916) (UniProt P13631); experiment: ATG_RARg_TRANS: Attagene TRANS-FACTORIAL HepG2 Assay for human Retinoic Acid Receptor gamma (RARg) (AID 2283009)
# Procedure, shortened: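 TRANS format measured activity of exogenous NR-GAL4 fusion (RARg) in transfected HepG2 liver cells after 24 h dosing. Induced reporter RNA was detected by RT-PCR/capillary electrophoresis fluorescence, analysed in the positive direction against DMSO.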
# [10] = target: Peroxisome proliferator-activated receptor gamma (Homo sapiens) (UniProt P37231); experiment: ATG_PPARg_TRANS: Attagene TRANS-FACTORIAL HepG2 Assay for human Peroxisome Proliferator-activated Receptor-gamma (PPARg) (AID 2283007)
# Procedure, shortened: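 Multiplexed reporter transcription units in HepG2, 24 h dosing, reporter transcripts quantified by fluorescent RT-PCR and capillary electrophoresis. Increase over DMSO scored.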
# Chain of human Retinoic Acid Receptor gamma (RARg), RARG (gene 5916) (P13631 whole entry, looked up, the tested form may be a part): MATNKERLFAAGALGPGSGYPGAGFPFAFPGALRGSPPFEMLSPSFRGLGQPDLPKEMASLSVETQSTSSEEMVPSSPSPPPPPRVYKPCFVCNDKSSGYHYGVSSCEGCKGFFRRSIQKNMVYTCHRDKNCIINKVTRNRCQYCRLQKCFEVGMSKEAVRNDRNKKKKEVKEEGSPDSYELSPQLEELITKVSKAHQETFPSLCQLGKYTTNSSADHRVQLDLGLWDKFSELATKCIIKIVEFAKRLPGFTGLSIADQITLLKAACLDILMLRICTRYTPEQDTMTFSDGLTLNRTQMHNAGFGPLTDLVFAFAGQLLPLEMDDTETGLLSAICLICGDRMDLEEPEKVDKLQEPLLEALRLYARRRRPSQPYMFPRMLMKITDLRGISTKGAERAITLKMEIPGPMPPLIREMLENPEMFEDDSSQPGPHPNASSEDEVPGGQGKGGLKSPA
# Chain of human Peroxisome Proliferator-activated Receptor delta (PPARd), PPARD (gene 5467) (Q03181 whole entry, looked up, the tested form may be a part): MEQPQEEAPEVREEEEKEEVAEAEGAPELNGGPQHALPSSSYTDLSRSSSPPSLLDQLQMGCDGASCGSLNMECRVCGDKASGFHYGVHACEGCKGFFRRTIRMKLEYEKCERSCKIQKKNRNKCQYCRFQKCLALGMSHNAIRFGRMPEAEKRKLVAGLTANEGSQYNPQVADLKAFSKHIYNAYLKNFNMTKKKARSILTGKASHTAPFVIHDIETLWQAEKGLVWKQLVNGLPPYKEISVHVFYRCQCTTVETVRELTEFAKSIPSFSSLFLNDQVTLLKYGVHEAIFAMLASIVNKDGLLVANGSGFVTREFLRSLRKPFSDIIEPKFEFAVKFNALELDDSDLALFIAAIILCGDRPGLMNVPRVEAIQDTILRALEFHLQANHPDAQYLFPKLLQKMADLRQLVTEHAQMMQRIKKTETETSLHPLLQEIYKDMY
# Chain of Nuclear receptor subfamily 1 group I member 2 (Homo sapiens) (O75469 whole entry, looked up, the tested form may be a part): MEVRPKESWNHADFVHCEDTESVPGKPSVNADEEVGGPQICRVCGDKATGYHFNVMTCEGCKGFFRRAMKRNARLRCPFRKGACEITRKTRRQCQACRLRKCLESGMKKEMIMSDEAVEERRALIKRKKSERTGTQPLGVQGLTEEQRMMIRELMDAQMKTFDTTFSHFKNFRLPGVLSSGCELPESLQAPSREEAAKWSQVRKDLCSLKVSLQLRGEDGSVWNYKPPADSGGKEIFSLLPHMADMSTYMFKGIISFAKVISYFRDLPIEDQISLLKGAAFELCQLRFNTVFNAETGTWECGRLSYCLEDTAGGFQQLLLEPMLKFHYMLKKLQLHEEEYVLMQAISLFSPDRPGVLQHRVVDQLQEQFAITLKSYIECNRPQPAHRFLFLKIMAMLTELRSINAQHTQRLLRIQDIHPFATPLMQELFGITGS
# Chain of human Peroxisome Proliferator-activated Receptor alpha (PPARa), PPARA (gene 5465) (Q07869 whole entry, looked up, the tested form may be a part): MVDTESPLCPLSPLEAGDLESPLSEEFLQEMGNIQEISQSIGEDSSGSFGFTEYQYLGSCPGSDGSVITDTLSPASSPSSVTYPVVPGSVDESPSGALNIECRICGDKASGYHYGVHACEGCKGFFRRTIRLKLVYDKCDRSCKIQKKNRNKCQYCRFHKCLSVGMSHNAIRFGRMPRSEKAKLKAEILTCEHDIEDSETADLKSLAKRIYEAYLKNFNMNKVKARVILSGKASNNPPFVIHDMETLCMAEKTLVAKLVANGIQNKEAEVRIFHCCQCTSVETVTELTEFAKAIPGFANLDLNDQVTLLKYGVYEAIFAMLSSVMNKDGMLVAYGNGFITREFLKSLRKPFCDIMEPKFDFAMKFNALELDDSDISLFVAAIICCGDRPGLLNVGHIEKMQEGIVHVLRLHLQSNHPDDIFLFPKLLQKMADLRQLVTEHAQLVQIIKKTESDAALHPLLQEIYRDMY
# Chain of human RAR-related Orphan Receptor beta (RORb), RORB (gene 6096) (Q92753 whole entry, looked up, the tested form may be a part): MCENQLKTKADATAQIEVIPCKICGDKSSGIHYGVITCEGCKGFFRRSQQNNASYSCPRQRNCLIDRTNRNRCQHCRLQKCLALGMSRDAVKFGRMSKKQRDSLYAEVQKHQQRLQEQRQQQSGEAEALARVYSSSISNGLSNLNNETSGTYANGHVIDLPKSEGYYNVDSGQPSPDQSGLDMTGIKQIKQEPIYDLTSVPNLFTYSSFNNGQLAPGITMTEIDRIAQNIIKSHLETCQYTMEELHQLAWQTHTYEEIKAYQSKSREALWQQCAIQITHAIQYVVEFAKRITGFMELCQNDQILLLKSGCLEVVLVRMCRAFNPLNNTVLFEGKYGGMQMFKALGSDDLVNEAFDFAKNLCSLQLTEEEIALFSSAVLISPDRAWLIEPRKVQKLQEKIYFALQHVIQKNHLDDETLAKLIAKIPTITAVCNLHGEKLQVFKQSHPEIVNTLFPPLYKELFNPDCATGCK
# Chain of human Retinoic Acid Receptor beta (RARb), RARB (gene 5915) (P10826 whole entry, looked up, the tested form may be a part): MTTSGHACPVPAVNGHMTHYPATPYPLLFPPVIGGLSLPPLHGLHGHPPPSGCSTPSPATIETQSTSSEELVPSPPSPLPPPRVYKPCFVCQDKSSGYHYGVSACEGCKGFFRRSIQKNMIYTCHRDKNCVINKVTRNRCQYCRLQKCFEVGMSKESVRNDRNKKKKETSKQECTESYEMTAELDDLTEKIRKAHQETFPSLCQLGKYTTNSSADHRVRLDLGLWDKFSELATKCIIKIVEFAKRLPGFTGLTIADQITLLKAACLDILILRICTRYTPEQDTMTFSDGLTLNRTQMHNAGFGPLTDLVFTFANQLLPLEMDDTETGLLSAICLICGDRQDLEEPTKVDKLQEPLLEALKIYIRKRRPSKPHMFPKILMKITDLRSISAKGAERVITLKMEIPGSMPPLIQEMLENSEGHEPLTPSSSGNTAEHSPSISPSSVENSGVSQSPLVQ
# Chain of Retinoic acid receptor alpha (Homo sapiens) (P10276 whole entry, looked up, the tested form may be a part): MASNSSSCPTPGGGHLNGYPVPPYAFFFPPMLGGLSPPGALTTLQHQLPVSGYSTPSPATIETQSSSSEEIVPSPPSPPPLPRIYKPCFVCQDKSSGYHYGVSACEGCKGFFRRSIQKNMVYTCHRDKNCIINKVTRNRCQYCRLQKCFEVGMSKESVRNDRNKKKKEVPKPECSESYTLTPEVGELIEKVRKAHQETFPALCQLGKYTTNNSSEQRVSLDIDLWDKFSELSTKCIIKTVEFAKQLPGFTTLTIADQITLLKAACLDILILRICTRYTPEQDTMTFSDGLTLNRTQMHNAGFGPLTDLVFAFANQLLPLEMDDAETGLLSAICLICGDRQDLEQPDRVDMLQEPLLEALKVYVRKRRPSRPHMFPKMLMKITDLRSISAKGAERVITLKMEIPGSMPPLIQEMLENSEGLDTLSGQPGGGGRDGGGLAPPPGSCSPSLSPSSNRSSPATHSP
# Chain of Peroxisome proliferator-activated receptor gamma (Homo sapiens) (P37231 whole entry, looked up): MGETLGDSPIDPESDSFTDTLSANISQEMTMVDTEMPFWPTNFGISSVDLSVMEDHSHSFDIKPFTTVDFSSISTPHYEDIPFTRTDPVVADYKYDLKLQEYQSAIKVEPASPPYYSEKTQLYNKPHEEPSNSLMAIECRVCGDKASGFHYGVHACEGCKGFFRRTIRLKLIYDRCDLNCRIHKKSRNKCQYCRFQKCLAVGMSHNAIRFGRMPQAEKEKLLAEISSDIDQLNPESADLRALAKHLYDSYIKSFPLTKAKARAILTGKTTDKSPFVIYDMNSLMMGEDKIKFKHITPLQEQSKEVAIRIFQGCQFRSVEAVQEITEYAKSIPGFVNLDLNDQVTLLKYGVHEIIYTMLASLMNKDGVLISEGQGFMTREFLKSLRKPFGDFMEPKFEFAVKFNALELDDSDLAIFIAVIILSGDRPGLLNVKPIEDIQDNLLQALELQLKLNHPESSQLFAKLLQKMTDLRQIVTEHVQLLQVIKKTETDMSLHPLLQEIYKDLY
smiles,measurement,setting,value
CCOC(=O)O[C@H](C)OC(=O)c1ccc2c(c1)cc(C(=O)NC1CCN(C(C)C)CC1)n2Cc1cc(-c2ccc(Cl)s2)on1,outcome,[1],inactive
same,AC50,[2],8.99 µM (active)
same,AC50,[3],1.77 µM (active)
same,outcome,[4],inactive
Oc1ccccc1,outcome,[1],inactive
same,outcome,[2],inactive
same,outcome,[5],inactive
same,outcome,[3],inactive
same,outcome,[4],inactive
OC12N=C(c3ccccc3)SC1Cc1cc(Cl)ccc12 (centres undefined),outcome,[1],inactive
same,outcome,[7],inactive
same,outcome,[2],inactive
same,AC50,[3],31.5 µM (active)
same,AC50,[4],2.41 µM (active)
same,outcome,[6],inactive
CCCCCCCCOC(=O)c1cc(O)c(O)c(O)c1,AC50,[1],33.4 µM (active)
same,AC50,[7],39.7 µM (active)
same,AC50,[2],35.5 µM (active)
same,outcome,[8],inactive
same,AC50,[3],17 µM (active)
same,AC50,[4],6.39 µM (active)
same,outcome,[9],inactive
same,outcome,[6],inactive
CCCOC(=O)c1cc(O)c(O)c(O)c1,AC50,[1],27.7 µM (active)
same,outcome,[7],inactive
same,outcome,[2],inactive
same,AC50,[3],10.5 µM (active)
same,AC50,[10],31.8 µM (active)
same,outcome,[4],inactive
same,outcome,[9],inactive
Cc1cn([C@H]2C[C@H](N=[N+]=[N-])[C@@H](CO)O2)c(=O)[nH]c1=O,outcome,[1],inactive
same,outcome,[7],inactive
same,outcome,[2],inactive
same,outcome,[3],inactive
same,outcome,[4],inactive
CCCCCc1ccc(N)cc1,outcome,[1],inactive
same,outcome,[7],inactive
same,outcome,[2],inactive
same,AC50,[3],6.3 µM (active)
same,outcome,[4],inactive
CCCCCCCCOc1ccc(C(=O)c2ccccc2)c(O)c1,outcome,[1],inactive
same,outcome,[7],inactive
same,outcome,[2],inactive
same,outcome,[8],inactive
same,outcome,[5],inactive
same,AC50,[3],30.1 µM (active)
same,outcome,[10],inactive
same,outcome,[4],inactive
same,outcome,[9],inactive
same,outcome,[6],inactive
CN1C(=O)CC[C@H]1c1cccnc1,outcome,[1],inactive
same,outcome,[2],inactive
same,outcome,[3],inactive
same,outcome,[4],inactive
CC1=CC(=O)/C(=C(/C)O)C(=O)O1,outcome,[1],inactive
same,outcome,[7],inactive
same,outcome,[2],inactive
same,outcome,[8],inactive
same,outcome,[3],inactive
same,outcome,[6],inactive
CC(O)CC(C)(C)O (centres undefined),outcome,[1],inactive
same,outcome,[2],inactive
same,outcome,[8],inactive
same,outcome,[5],inactive
same,outcome,[3],inactive
same,outcome,[10],inactive
same,outcome,[4],inactive
same,outcome,[9],inactive
same,outcome,[6],inactive
CC(C)(C)c1csc(-c2cc3cc(OCc4ccccc4CC(=O)O)ccc3o2)n1,outcome,[1],inactive
same,outcome,[7],inactive
same,outcome,[2],inactive
same,AC50,[3],18.1 µM (active)
same,AC50,[10],1.51 µM (active)
same,outcome,[4],inactive
CC(C)(C)c1cc(/C=C2\SC(N)=NC2=O)cc(C(C)(C)C)c1O,outcome,[1],inactive
same,outcome,[7],inactive
same,AC50,[2],31.7 µM (active)
same,outcome,[8],inactive
same,outcome,[5],inactive
same,AC50,[3],13.4 µM (active)
same,AC50,[10],6.79 µM (active)
same,AC50,[4],4.17 µM (active)
same,outcome,[9],inactive
O=C(Nc1ccc(Cl)cc1)Nc1ccc(Cl)c(Cl)c1,outcome,[1],inactive
same,outcome,[7],inactive
same,outcome,[2],inactive
same,outcome,[8],inactive
same,AC50,[3],2.04 µM (active)
same,outcome,[4],inactive
same,outcome,[9],inactive
O=C(O)Cn1c(=O)n(Cc2ccc(Br)cc2F)c(=O)c2ccc(Cl)cc21,outcome,[1],inactive
same,outcome,[2],inactive
same,outcome,[3],inactive
same,AC50,[10],6.18 µM (active)
same,AC50,[4],11 µM (active)
same,outcome,[9],inactive
CCCCCCCCCCCCO,outcome,[1],inactive
same,outcome,[7],inactive
same,AC50,[2],36.2 µM (active)
same,outcome,[8],inactive
same,outcome,[5],inactive
same,AC50,[3],30.2 µM (active)
same,outcome,[4],inactive
same,outcome,[9],inactive
same,outcome,[6],inactive
CCCCOC(=O)c1ccc(O)cc1,outcome,[1],inactive
same,outcome,[7],inactive
same,outcome,[2],inactive
same,outcome,[3],inactive
same,outcome,[4],inactive
same,outcome,[9],inactive
O=c1[nH]sc2ccccc12,outcome,[1],inactive
same,outcome,[7],inactive
same,AC50,[2],18.2 µM (active)
same,AC50,[3],1.55 µM (active)
same,outcome,[6],inactive
O=C(O)c1ccccc1C(=O)OCc1ccccc1,outcome,[1],inactive
same,outcome,[2],inactive
same,outcome,[5],inactive
same,outcome,[3],inactive
same,outcome,[4],inactive
O=CCCCC=O,outcome,[1],inactive
same,outcome,[7],inactive
same,outcome,[2],inactive
same,AC50,[3],25.1 µM (active)
same,outcome,[10],inactive
same,outcome,[4],inactive
same,outcome,[6],inactive
Cc1c2ccccc2c(C)c2c1ccc1ccccc12,AC50,[1],148 µM (active)
same,AC50,[7],100 µM (active)
same,outcome,[2],inactive
same,outcome,[5],inactive
same,AC50,[3],10.4 µM (active)
same,AC50,[10],24.1 µM (active)
same,AC50,[4],2.57 µM (active)
same,outcome,[9],inactive
COCC(C)OCC(C)OCC(C)O (centres undefined),outcome,[1],inactive
same,outcome,[7],inactive
same,outcome,[2],inactive
same,outcome,[3],inactive
same,outcome,[4],inactive
O=C1CCC(C2CCCCC2)CC1,outcome,[1],inactive
same,outcome,[7],inactive
same,outcome,[2],inactive
same,outcome,[8],inactive
same,outcome,[5],inactive
same,outcome,[3],inactive
same,AC50,[10],27.6 µM (active) [middle of 4 runs]
same,outcome,[6],inactive
O=c1c(-c2ccc(O)cc2)coc2cc(O)cc(O)c12,AC50,[1],24.2 µM (active) and 100 µM (active) and 25.6 µM (active)
same,outcome,[7],inactive
same,outcome,[2],inactive
same,outcome,[5],inactive
same,AC50,[3],8.1 µM (active)
same,AC50,[4],24.2 µM (active)
same,outcome,[4],inactive
same,outcome,[9],inactive
same,AC50,[6],27.4 µM (active)
same,outcome,[6],inactive
COc1cc(C(=O)NC2CCN(C)CC2)ccc1Nc1ncc2c(n1)N(C1CCCC1)CC(F)(F)C(=O)N2C,outcome,[1],inactive
same,AC50,[7],3.45 µM (active)
same,outcome,[2],inactive
same,AC50,[3],3.69 µM (active)
same,outcome,[4],inactive
same,outcome,[6],inactive
CCCCCCCCCCCO,AC50,[1],100 µM (active)
same,AC50,[7],166 µM (active)
same,AC50,[2],36.8 µM (active)
same,AC50,[3],34.2 µM (active)
same,outcome,[4],inactive
Cc1ccc(C(C)C)cc1,outcome,[1],inactive
same,outcome,[7],inactive
same,outcome,[2],inactive
same,outcome,[8],inactive
same,outcome,[3],inactive
same,outcome,[4],inactive
O=C(O)Cc1cc(I)c(Oc2ccc(O)c(I)c2)c(I)c1,outcome,[1],inactive
same,outcome,[7],inactive
same,outcome,[2],inactive
same,outcome,[8],inactive
same,AC50,[3],9.41 µM (active)
same,AC50,[4],19.4 µM (active)
same,outcome,[4],inactive
CN(C[C@@H](CC[N+]12CCC(C3CCCCC3)(CC1)CC2)c1ccc(Cl)c(Cl)c1)C(=O)c1cc(C(F)(F)F)cc(C(F)(F)F)c1,outcome,[1],inactive
same,outcome,[7],inactive
same,AC50,[2],39 µM (active)
same,AC50,[3],12.9 µM (active)
same,outcome,[4],inactive
same,outcome,[9],inactive
same,outcome,[6],inactive
c1ccc2ccccc2c1,outcome,[1],inactive
same,outcome,[2],inactive
same,outcome,[8],inactive
same,outcome,[3],inactive
same,outcome,[4],inactive
same,outcome,[6],inactive
CCCCOC(=O)CC(CC(=O)OCCCC)(OC(C)=O)C(=O)OCCCC,outcome,[1],inactive
same,outcome,[7],inactive
same,outcome,[2],inactive
same,AC50,[3],31.5 µM (active)
same,AC50,[4],3.1 µM (active)
same,outcome,[4],inactive
Cc1cccc2ccccc12,outcome,[1],inactive
same,outcome,[7],inactive
same,outcome,[2],inactive
same,outcome,[5],inactive
same,outcome,[3],inactive
same,outcome,[10],inactive
same,outcome,[4],inactive
same,outcome,[9],inactive
same,outcome,[6],inactive
NCc1cccc(C2CCN(C(=O)c3ccc(C#Cc4ccccc4F)o3)CC2)c1,AC50,[1],0.909 µM (active)
same,outcome,[7],inactive
same,AC50,[2],30.1 µM (active)
same,AC50,[3],8.67 µM (active)
same,AC50,[4],8.45 µM (active)
c1ccc(C[n+]2cccc3ccccc32)cc1,outcome,[1],inactive
same,outcome,[7],inactive
same,outcome,[2],inactive
same,outcome,[3],inactive
same,outcome,[4],inactive
same,outcome,[9],inactive

# Source: PubChem BioAssay (EPA / NIEHS)
